According to the supplement of paper PMC7411054:
Structures can show the parent of a compound that is named as a salt.

Legend:
Conditions in all cases: treatment time: 24 h
HepG2-ACTB-RAB5A = experiment: lowest phenotypically active concentration; higher = less potent
In short: (§1)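 The reporter lines, fifteen in total and built by gene editing in A549, HepG2 and WPMY1 cells, used BFP for segmentation alongside GFP and RFP/FusionRed markers. Each was treated at 0.3, 1, 3 or 9 µM for 24 h in four wells and then imaged live, with live-cell features normalised to solvent control wells. Deviation meant ≥3 of 4 wells beyond the 95th percentile of control Euclidean distances; reproducibility meant a median replicate Pearson correlation above the 95th percentile of non-replicates. Only conditions meeting both were scored as phenotypically active.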

HepG2-CANX-COX4 = experiment: as above
In short: as §1

HepG2-TP53BP1-CLTA = experiment: as above
In short: as §1

HepG2-TUBA1B-RELA = experiment: as above
In short: as §1

WPMY1-ACTB-RAB5A [1] = experiment: as above
In short: as §1

WPMY1-CANX-COX4 = experiment: as above
In short: as §1

WPMY1-GM130-SQSTM1 = experiment: as above
In short: as §1

WPMY1-TP53BP1-CLTA = experiment: as above
In short: as §1

WPMY1-TUBA1B-RELA = experiment: as above
In short: as §1

WPMY1-ACTB-RAB5A [2] = experiment: phenotypically active (imaging signature differs from DMSO and reproducible) at any of 0.3-9 uM (binary (1 = active, 0 = inactive)); higher = active
In short: as §1

Row | Structure (SMILES) | lowest phenotypically active concentration (HepG2-ACTB-RAB5A) [µM] | lowest phenotypically active concentration (HepG2-CANX-COX4) [µM] | lowest phenotypically active concentration (HepG2-TP53BP1-CLTA) [µM] | lowest phenotypically active concentration (HepG2-TUBA1B-RELA) [µM] | lowest phenotypically active concentration (WPMY1-ACTB-RAB5A [1]) [µM] | lowest phenotypically active concentration (WPMY1-CANX-COX4) [µM] | lowest phenotypically active concentration (WPMY1-GM130-SQSTM1) [µM] | lowest phenotypically active concentration (WPMY1-TP53BP1-CLTA) [µM] | lowest phenotypically active concentration (WPMY1-TUBA1B-RELA) [µM] | phenotypically active (WPMY1-ACTB-RAB5A [2])
1 | COc1ccccc1S(=O)(=O)Nc1ccc2c(c1)CN(C)C(=O)N2 | 1 | 3 | 3 | 3 | 3 | 3 | 3 | 9 | 3 | 1 (active)
2 | CNC1CCC2(C)C(=CCC3C2CCC24CN(C)C(C)C2CCC34)C1 (stereo not drawn) [Isoconessimine] | 1 | 9 | 1 | 1 | 1 | 3 | 3 | 3 | 3 | 1 (active)
3 | Cc1cnc(NC(=O)Nc2cc(Br)c(C)cc2OC[C@@H]2CNCCO2)cn1 | 3 | 9 | 1 | 1 | ≤ 0.3 | 1 | 3 | 1 | 1 | 1 (active)
4 | CCOC(=O)Nc1cc(-c2ccc(C)c(NS(C)(=O)=O)c2)nn2c(C)nnc12 [Bromosporine] | ≤ 0.3 | ≤ 0.3 | 1 | 1 | 1 | 1 | 1 | 1 | 1 | 1 (active)
5 | COc1cc([C@@H]2c3cc4c(cc3[C@@H](O[C@@H]3O[C@@H]5CO[C@@H](c6cccs6)O[C@H]5[C@H](O)[C@H]3O)[C@H]3COC(=O)[C@H]23)OCO4)cc(OC)c1O [teniposide] | ≤ 0.3 | ≤ 0.3 | ≤ 0.3 | ≤ 0.3 | ≤ 0.3 | ≤ 0.3 | ≤ 0.3 | ≤ 0.3 | ≤ 0.3 | 1 (active)
6 | CC[C@@H](N)CNc1ccnc(-c2cc(-c3cnn(C)c3)ccc2O)n1 | 1 | 1 | 1 | 1 | 3 | 1 | 1 | 1 | 1 | 1 (active)
7 | Cc1cc(Nc2cc(C)c(C#N)c(NC(C)CCCC(C)(C)O)n2)n[nH]1 (stereo not drawn) [TC-A 2317 hydrochloride] | 1 | 1 | ≤ 0.3 | ≤ 0.3 | 1 | 1 | 1 | ≤ 0.3 | 1 | 1 (active)
8 | O=C(CCCc1ccc(-c2ccccc2F)cc1)Nc1ccc(O)cc1 | 3 | 3 | 9 | 3 | 1 | 1 | 1 | 1 | 1 | 1 (active)
9 | NC(=O)Nc1sc(-c2ccc(F)cc2)cc1C(N)=O | 9 | 3 | 9 | 9 | 9 | 9 | 9 | 9 | 9 | 1 (active)
10 | CCC1=C[C@@H]2CN(C1)Cc1c([nH]c3ccccc13)[C@@](C(=O)OC)(c1cc3c(cc1OC)N(C)[C@H]1[C@@](O)(C(=O)OC)[C@H](OC(C)=O)[C@]4(CC)C=CCN5CC[C@]31[C@@H]54)C2 [vinorelbine] | ≤ 0.3 | ≤ 0.3 | ≤ 0.3 | ≤ 0.3 | ≤ 0.3 | ≤ 0.3 | ≤ 0.3 | ≤ 0.3 | ≤ 0.3 | 1 (active)
11 | Cc1ccc(/C(=C/CN2CCCC2)c2cccc(/C=C/C(=O)O)n2)cc1 [acrivastine] | 3 | 9 | 9 | 1 | 1 | 1 | 1 | 9 | 1 | 1 (active)
12 | CC1(C)CC(=O)C2=C(C1)NC(=S)NC2c1cccc(O)c1 (stereo not drawn) [Dimethylenastron] | 1 | 1 | 1 | 1 | 1 | 3 | 1 | 1 | 1 | 1 (active)
13 | CCCCCCCCCCNCCSSCc1ccc(Cl)cc1 | 3 | 1 | 9 | 3 |  | 3 | 9 | 9 |  | 0 (inactive)
14 | CC(C)(C)c1nc(-c2cccc(NS(=O)(=O)c3c(F)cccc3F)c2F)c(-c2ccnc(N)n2)s1 [dabrafenib] | 3 | ≤ 0.3 | ≤ 0.3 | ≤ 0.3 | 1 | 1 |  |  | 1 | 1 (active)
15 | CN(C)CCCN1c2ccccc2Sc2ccc(Cl)cc21 [chlorpromazine] |  | 9 | 9 | 9 | 9 | 9 |  | 9 | 9 | 1 (active)
16 | S=C(S)N1CCCC1 [Pyrrolidinedithiocarbamate ammonium] | 9 | 3 | 3 | 9 |  |  | 9 |  |  | 0 (inactive)
17 | Cc1ccc(Nc2nccc(N(C)c3ccc4c(C)n(C)nc4c3)n2)cc1S(N)(=O)=O [pazopanib] |  | 3 | 9 |  | 9 | 3 |  |  | 3 | 1 (active)
18 | COc1cc2nc(N3CCN(C(=O)C4COc5ccccc5O4)CC3)nc(N)c2cc1OC (stereo not drawn) [doxazosin] | 9 |  | 9 | 9 | 9 | 9 | ≤ 0.3 | 9 |  | 1 (active)
19 | CC[C@H](CO)Nc1nc(NCc2ccccc2)c2ncn(C(C)C)c2n1 [Roscovitine] | 9 | 3 | 3 | 3 | 9 | 9 |  | 9 | 9 | 1 (active)
